# pPAFAH FP inh: pPAFAH (human) enzyme inhibition. inhibition, % at 3.39 µM. recombinant pPAFAH, FP-rhodamine probe fluorescence polarization. 1.5% of 330,000 active. Q13093;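 active = inhibition above the mean inhibition across the screen plus 3 SD, cut at about 25% in these data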;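 note: inhibitors block binding of the rhodamine activity-based probe so polarization drops; 0% = enzyme with DMSO and 100% = wells lacking pPAFAH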
# HTRA1 inhibitor: inhibitors of human serine peptidase HTRA1; AID 504803; 0.5% of 340,000 active; inhibition, % at 5.96 µM; recombinant HTRA1, FP-rhodamine activity-based probe, fluorescence polarization; Q92743; in the data active = inhibition above about 36%;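 note: 0% = enzyme with DMSO and 100% = wells lacking enzyme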
# PAFAH1B2 FP inh: inhibitors of human PAFAH1B2; P68402; recombinant PAFAH1B2, FP-rhodamine activity probe, fluorescence polarization; inhibition, % at 3.39 µM; 1.2% of 340,000 active; AID 492953;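 active = inhibition above the mean of all tested compounds plus 3 SD, cut at about 24% in these data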;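 note: 0% = enzyme with DMSO and 100% = wells lacking PAFAH1B2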
# Target sequence (P68402 whole entry, looked up): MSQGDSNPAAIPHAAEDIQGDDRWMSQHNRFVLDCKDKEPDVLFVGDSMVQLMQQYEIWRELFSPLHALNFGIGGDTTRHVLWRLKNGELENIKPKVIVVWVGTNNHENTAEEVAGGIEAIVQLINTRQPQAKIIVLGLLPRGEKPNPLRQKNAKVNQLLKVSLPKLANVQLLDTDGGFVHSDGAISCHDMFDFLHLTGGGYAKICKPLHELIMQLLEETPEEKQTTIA
# PAFAH1B3 FP inh: blocks human PAF acetylhydrolase 1B catalytic subunit 3 | inhibition, % at 3.39 µM | recombinant PAFAH1B3, FP-rhodamine probe, fluorescence polarization | AID 492972 | 0.28% of 340,000 active;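 active = inhibition above the screen-wide average of all tested compounds plus 3 SD, cut at about 25% in these data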;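 note: 0% = enzyme with DMSO only and 100% = wells lacking PAFAH1B3 protein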
# PAFAH2 inh: inhibitors of human PAFAH2. 0.99% of 340,000 active. Q99487. recombinant PAFAH2, FP-rhodamine activity probe, fluorescence polarization. inhibition, % at 3.39 µM;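 active = inhibition above the mean over all tested compounds plus 3 SD, cut at about 30% in these data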;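 note: inhibitors block probe labeling of enzyme so polarization drops; 0% = enzyme with DMSO and 100% = wells lacking PAFAH2 protein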
# DAGLB inhibitor: blocks human DAGLB lipase activity; 0.059% of 340,000 active; inhibition, % at 5.17 µM; HEK293T DAGLB membrane lysate, EnzChek fluorogenic substrate; AID 504411; in the data active = inhibition above about 34%;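 note: 0% = enzyme with vehicle and 100% = wells lacking enzyme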
# HTRA1 inh conf: confirmation of human HTRA1 inhibitors. recombinant HTRA1, FP-rhodamine activity-based probe, fluorescence polarization. 66% of 1,600 active. shares compounds with HTRA1 inhibitor. AID 540248. inhibition, % at 5.96 µM;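 active = mean inhibition over three repeats above a set limit taken from the earlier primary screen, cut at about 37% in these data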;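 note: 0% = HTRA1 with DMSO and 100% = wells lacking HTRA1; inhibitors block probe binding so polarization drops and inhibition rises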
# Numbers without * were called inactive; x = no result shown. Shown are actives, neighbours in structure and some others; about 2.8% of the full set was active somewhere.
SMILES,pPAFAH FP inh,HTRA1 inhibitor,PAFAH1B2 FP inh,PAFAH1B3 FP inh,PAFAH2 inh,DAGLB inhibitor,HTRA1 inh conf
COc1cc2c(cc1O)C[C@H]1c3c(cc(O)c(OC)c3-2)CCN1C,4,1,-9,3,11,0,x
CNC(=O)Oc1c(C)[nH]ccc1=O,x,5,x,x,x,-3,x
CCCCCCCCCCCCCCCC[N+](C)(C)C,11,54*,-3,3,1,3,78*
CCCCn1c(=O)c(C(=O)Nc2ccccc2N)c(O)c2ccccc21,-3,40*,2,11,4,-2,20
CCN(CC)C(=O)c1ccc(N(Cc2ccccc2)S(C)(=O)=O)cc1,x,4,8,-6,11,0,x
CN1CCc2cc3c(c4c2C1Cc1ccccc1-4)OCO3 (configuration not stated),29*,68*,11,13,26,0,2
O=C1C=C(N2CC2)c2ccccc2C1=O,x,51*,x,x,x,1,31
CC(Cc1ccc(O)cc1)NCC(O)c1ccc(O)c(O)c1 (configuration not stated),x,54*,x,x,x,6,53*
CN(C)[C@@H]1C(=O)C(C(N)=O)=C(O)[C@@]2(O)C(=O)C3=C(O)c4c(O)ccc(Cl)c4[C@@](C)(O)C3C[C@@H]12 (some centres not stated),x,40*,10,20,10,7,17
O=C(COC(=O)Cc1ccccc1)Nc1ccc(Cl)cn1,16,10,0,8,6,-3,x
COc1ccc(/C=C/C(=O)c2c(O)n(CCC3=CCCCC3)c(=O)[nH]c2=O)cc1OC,1,2,8,5,-6,4,x
CC1=C(O)C(=O)C=C2C1=CC=C1C2(C)CCC2(C)C3CC(C)(C(=O)O)CCC3(C)CCC12C (configuration not stated),x,48*,2,-2,12,18,45*
CCN(CC)P(=S)(c1c(C)nc2ccccn12)c1c(C)nc2ccccn12,2,-7,3,6,2,3,x
O=C1CN=C(c2ccccc2)c2ccccc2N1,5,-11,9,3,3,0,x
O=c1c2ccccc2nc(/C=C/c2ccc(O)c(O)c2)n1-c1ccccc1,30*,64*,-1,8,1,12,87*
